Measured values as given in PubChem BioAssay.
Entries with a potency or affinity are not part of this list. Activity calls are given as the source filed them.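 Rule for the calls, unless noted: active = fitted dose curve reaches 40% lysis signal rise at or below the highest valid concentration tested for that sample; inconclusive = flat fit between 30% and 70%, or poor curve fit; inactive = signal falls, stays flat within 30%, or no crossing.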

Tests used:
[1] = inducers of Cryptococcus neoformans cell lysis, dose response, AK release luminescence, cherry-picks (AID 687000);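 note: luminescent detection of adenylate kinase leaking from lysed yeast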
[2] = HepG2 cell cytotoxicity, dose response, cytotoxicity control, cherry-picks, set 2 (AID 687002;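 active = a dose-response fit showing signal loss, with half-maximal concentration no higher than twice the top tested dose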)
[3] = HeLa cell cytotoxicity, dose response, cytotoxicity control, ATP luminescence, cherry-pick samples (AID 687004;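 active = a fitted half-maximal concentration no higher than twice the top valid tested dose, with signal falling as cells die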)

Measured: outcome

CCC(C)c1ccc(NC(=S)N2CCN(c3ccccn3)CC2)cc1 (centres undefined)
inactive: [1] | [2] | [3]

O=C1CCC(C(=O)Nc2cccc3ccccc23)N1 (centres undefined)
inactive: [1] | [2] | [3]

O=C(CCCNC(=O)c1ccc(Cl)cc1)Nc1nccs1
inactive: [1] | [2] | [3]

Cc1c(C(=O)NC(=S)Nc2ccc(N3CCOCC3)cc2)cccc1[N+](=O)[O-]
inactive: [1] | [2] | [3]

C[C@@H]1CN([C@H](C)CO)C(=O)c2ccccc2-c2ccccc2CO[C@H]1CN(C)S(=O)(=O)c1cccc(C#N)c1
inactive: [1] | [2] | [3]

C[C@H](CO)N1C[C@H](C)[C@H](CN(C)S(=O)(=O)c2cn(C)cn2)Oc2ncc(/C=C/c3ccccc3)cc2C1=O
inactive: [1] | [2] | [3]

Cc1ccc(NC(=S)NCc2ccc(Cl)cc2)c(OC(F)F)c1
inactive: [1] | [2] | [3]

O=C(CN1CCOCC1)N[C@@H]1CC[C@@H](CCNC(=O)C2CCC2)O[C@@H]1CO
inactive: [1] | [2] | [3]

C[C@@H]1CCCCO[C@@H](CN(C)C(=O)NC2CCCCC2)[C@H](C)CN([C@@H](C)CO)C(=O)c2cc(NS(=O)(=O)c3cn(C)cn3)ccc2O1
inactive: [1] | [2] | [3]

CCc1ccc(NC(=O)[C@H](C)NC(=O)C2CCN(C(=O)[C@@H](N)C(C)C)CC2)cc1
inactive: [1] | [2] | [3]

CCOC(=O)CNC(=O)CSc1ncnc2c1cnn2-c1ccc(C)cc1
inactive: [1] | [2] | [3]

CCC(=O)N1[C@H](CN(C)C(C)=O)[C@@H](c2ccc(C3=CCCCC3)cc2)[C@@H]1CO
inactive: [1] | [2] | [3]

Cc1cccc(OCC(=O)NCc2ccc(F)cc2)c1
inactive: [1] | [2] | [3]

Cc1cccc(-c2ccc([C@@H]3[C@@H](CO)N4CCCCN(S(=O)(=O)c5ccccc5C)C[C@@H]34)cc2)c1
inactive: [1] | [2] | [3]

COc1ccc(NC(=S)NCc2ccccc2Cl)c(OC)c1
inactive: [1] | [2] | [3]

CCC(=O)N1CCCC1(C)C(=O)Nc1ccc(C)c(C)c1 (centres undefined)
inactive: [1] | [2] | [3]

O=C(NC(=S)Nc1ccccc1N1CCOCC1)c1ccccc1F
inactive: [1] | [2] | [3]

C[C@H](CO)N1C[C@H](C)[C@@H](CN(C)Cc2ccc(Oc3ccccc3)cc2)Oc2ccc(NC(=O)Nc3ccc4c(c3)OCO4)cc2C1=O
inactive: [1] | [2] | [3]

CNC[C@H]1OCCCC[C@H](C)Oc2ccc(NC(=O)Cc3ccccc3)cc2C(=O)N([C@H](C)CO)C[C@@H]1C
inactive: [1] | [2] | [3]

O=S1(=O)CCC(N=Cc2cc(Br)ccc2O)C1 (centres undefined)
inactive: [1] | [2] | [3]

CCOC(=O)CNC(=O)CSc1ncnc2c1cnn2-c1ccc(Cl)cc1
inactive: [1] | [2] | [3]

CCCNC(=O)[C@H]1[C@H](CO)[C@H]2Cn3c(cccc3=O)[C@@H]1N2C(=O)Nc1cc(F)ccc1F
inactive: [1] | [2] | [3]

O=C(COc1ccccc1)NCc1ccccc1
inactive: [1] | [2] | [3]

Cc1ccc(C2CC(c3cccs3)=NN2C(=O)c2ccc(Br)o2)cc1 (centres undefined)
inactive: [1] | [2] | [3]

C[C@H]1CN([C@@H](C)CO)C(=O)c2cc(C#CC3(O)CCCC3)cnc2O[C@@H]1CN(C)Cc1cccnc1
inactive: [1] | [2] | [3]

CC(C)CC#Cc1cnc2c(c1)C(=O)N([C@@H](C)CO)C[C@H](C)[C@H](CN(C)C(=O)c1ccc3c(c1)OCO3)O2
inactive: [1] | [2] | [3]

Fc1ccc(CNC(=S)NCc2cccc(Cl)c2)cc1
inactive: [1] | [2] | [3]

COC(=O)C1=C(C)N(C)C(=S)N(C)C1c1ccc(OC)cc1 (centres undefined)
inactive: [1] | [2] | [3]

Cc1c(Cl)cccc1NC(=O)C1NC(=O)CC1c1ccccc1 (centres undefined)
inactive: [1] | [2] | [3]

Cc1ccc(N(CC(=O)NCCSCc2ccco2)S(=O)(=O)c2ccc(F)cc2)cc1
inactive: [1] | [2] | [3]

COc1ccc(CN(C)C[C@@H]2Oc3ccc(NC(=O)C4CC4)cc3C(=O)N([C@@H](C)CO)C[C@H]2C)cc1
inactive: [1] | [2] | [3]

C[C@H]1CN([C@@H](C)CO)S(=O)(=O)c2ccc(Br)cc2O[C@H]1CN(C)S(=O)(=O)c1ccccc1F
inactive: [1] | [2] | [3]

C[C@H](CO)N1C[C@H](C)[C@H](CN(C)CC2CCCCC2)Oc2c(NS(C)(=O)=O)cccc2C1=O
inactive: [1] | [2] | [3]

Cc1ccc(NC(=O)C(=O)NCCCN2CCCC2=O)c(C)c1
inactive: [1] | [2] | [3]

O=c1nc(-c2ccccc2)c2ccccc2[nH]1
inactive: [1] | [2] | [3]

Cc1noc(C)c1NC(=O)N(C)C[C@H]1Oc2ccc(N(C)C)cc2C(=O)N([C@H](C)CO)C[C@@H]1C
inactive: [1] | [2] | [3]

CCN1C(=S)N[C@@H](c2cccc(F)c2)C(C(=O)OC)=C1C
inactive: [1] | [2] | [3]

Cc1cccc(C)c1NC(=O)C1(NC(=O)C2CCC(=O)N2)CCCCC1 (centres undefined)
inactive: [1] | [2] | [3]

C[C@H](CO)N1C[C@H](C)[C@H](CN(C)C(=O)NC2CCCCC2)OCCCC[C@H](C)Oc2ccc(NS(=O)(=O)c3cn(C)cn3)cc2C1=O
inactive: [1] | [2] | [3]

COc1ccc(C#Cc2ccc3c(c2)O[C@H](CN(C)C(C)=O)[C@@H](C)CN([C@@H](C)CO)S3(=O)=O)cc1
inactive: [1] | [2] | [3]

COc1ccc(NC(=O)c2cn(C)c(=O)c3cc(OC)c(OC)cc23)c(OC)c1
inactive: [1] | [2] | [3]

Cc1ccccc1-n1ncc2c(SCC(=O)NCc3cccs3)ncnc21
inactive: [1] | [2] | [3]

O=C(C[C@@H]1CC[C@@H](NC(=O)c2cccnc2)[C@@H](CO)O1)NCCN1CCCCC1
inactive: [1] | [2] | [3]

Cc1ccccc1NC(=O)C1CCC(=O)N1 (centres undefined)
inactive: [1] | [2] | [3]

COc1ccc(NC(=O)N(C)C[C@H]2OCCCC[C@@H](C)Oc3ccc(NC(=O)c4ccccc4)cc3C(=O)N([C@H](C)CO)C[C@H]2C)cc1
inactive: [1] | [2] | [3]

Cc1cccc(C)c1NC(=O)CN(C)C(=O)CC1CC2CCC1C2 (centres undefined)
inactive: [1] | [2] | [3]

Cc1cccc(C)c1NC(=O)C1CCCN1C(=O)OC(C)(C)C (centres undefined)
inactive: [1] | [2] | [3]

COc1ccc(NC(=O)CN2CCN(S(=O)(=O)c3ccc(C(C)C)cc3)CC2)cc1OC
inactive: [1] | [2] | [3]

O=C(NC(=S)NCC1COc2ccccc2O1)c1ccccc1 (centres undefined)
inactive: [1] | [2] | [3]

Cc1ccc(NC(=O)C2(N3CCC3=O)CCCCC2)cc1
inactive: [1] | [2] | [3]

COc1cccc(S(=O)(=O)Nc2ccc3c(c2)[C@H]2C[C@@H](CC(=O)NC4CCCCC4)O[C@@H](CO)[C@H]2O3)c1
inactive: [1] | [2] | [3]

O=C(COc1ccc2c(c1)CCC2)NCc1ccccc1
inactive: [1] | [2] | [3]

COCCN1C(=O)CCC1(C)C(=O)Nc1c(C)cccc1C (centres undefined)
inactive: [1] | [2] | [3]

Cc1ccc(S(=O)(=O)N2CC[C@@H]3[C@H]2c2cc(-c4ccccc4F)ccc2N[C@@H]3CO)cc1
inactive: [1] | [2] | [3]

Cc1cccc(C)c1NC(=O)C1(C)CCC(=O)N1CCCn1ccnc1 (centres undefined)
inactive: [1] | [2] | [3]

CCN(C(=O)CSc1ncnc2c1cnn2-c1ccccc1)C1CCS(=O)(=O)C1 (centres undefined)
inactive: [1] | [2] | [3]

COc1ccc(NC(=O)CSc2ncnc3c2cnn3Cc2ccccc2)cc1
inactive: [1] | [2] | [3]

O=C(C[C@@H]1CC[C@H](NC(=O)Cc2ccccn2)[C@@H](CO)O1)NCCc1ccccc1
inactive: [1] | [2] | [3]
